From PubChem BioAssay
GLP1R ag: activates the human GLP-1 receptor. P43220. Potency, µM (titrated, usually from 45.6 µM), inactives show at the highest dose activation, hits mostly activators. AID 624172. HEK293 GLP-1R CRE-luciferase, luminescence, 4-6 h; cells express a hypersensitive GLP-1R form. hit rate 0.007% among 380,000; also: % of control where 0% means no effect
Target sequence (P43220 whole entry, looked up): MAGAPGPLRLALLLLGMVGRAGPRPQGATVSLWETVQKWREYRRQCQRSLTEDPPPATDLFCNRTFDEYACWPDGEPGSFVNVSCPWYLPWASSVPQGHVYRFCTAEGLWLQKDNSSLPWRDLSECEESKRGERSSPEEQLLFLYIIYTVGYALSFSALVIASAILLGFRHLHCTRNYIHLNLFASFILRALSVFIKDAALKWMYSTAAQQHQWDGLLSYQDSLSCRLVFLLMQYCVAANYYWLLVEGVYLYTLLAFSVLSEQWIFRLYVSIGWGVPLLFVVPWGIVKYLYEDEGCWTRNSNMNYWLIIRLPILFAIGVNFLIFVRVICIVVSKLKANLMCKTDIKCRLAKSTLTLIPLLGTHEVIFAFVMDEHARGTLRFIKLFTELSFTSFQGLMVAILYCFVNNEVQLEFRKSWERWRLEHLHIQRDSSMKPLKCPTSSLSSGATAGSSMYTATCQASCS
RORgamma inh: blocks mouse ROR gamma transcriptional activity; AID 2551; Potency, µM (doses to about 53.6 µM), without a hit: at the top dose activity change, negative = inhibition, usual class: inhibitors; Drosophila S2 Gal4-RORgamma UAS-luciferase reporter, 20 h; hit rate 5.4% among 310,000; P51450; also: % is scaled to controls: 0 for no effect and ±100 for the full control effect; nearly all actives have a fitted effect of over 60% in size
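Stably transfected Drosophila Schneider cells are the test system, with ROR gamma fused to Gal4 and luciferase under UAS control; luminescence is read after 20 hr of 700 uM copper sulfate induction at ambient temperature.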
GLP1R inv ag: acts as inverse agonist at human GLP-1 receptor | P43220 | Potency, µM (doses to about 38.3 µM), for inactives: at the highest dose activity change, negative = inhibition, most hits filed as inhibitors | AID 624417 | hit rate 1.6% among 410,000 | HEK293 GLP-1R CRE-luciferase, luminescence, 24 h; GLP-1R form is constitutively active; also: % is scaled to controls: 0 for no effect and ±100 for the full control effect; nearly all actives have a fitted effect of over 55% in size
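HEK293 cells stably co-expressing a cAMP-responsive luciferase reporter and constitutively active GLP-1R were seeded, incubated 12 h, then exposed to compounds for 24 h at 37 C. Luminescence was read 12 min after detection reagent; inverse agonists lower signal.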
Gal4-VP16 FLuc: counter-screen for ROR gamma inhibitors: Gal4-VP16 reporter | Drosophila S2 Gal4-VP16 UAS-luciferase, luminescence, 20 h | Potency, µM (highest dose often 53.6 µM), inactives show top-dose activity, negative = inhibition, hits mostly inhibitors | AID 2546 | hit rate 3.5% among 310,000;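 also: Gal4-VP16 expression switched on by copper sulfate through the metallothionein promoter; % is scaled to controls: 0 for no effect and ±100 for the full control effect; nearly all actives have a fitted effect of over 50% in size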
HEK293 tox: cytotoxicity in counter-screen for GLP-1R inverse agonists; Potency, µM (top dose mostly 38.3 µM), without a hit: at the top dose activity change, negative = inhibition, most hits filed as inhibitors; HEK293 cAMP-luciferase reporter cells, luminescence, 24 h; hit rate 0.13% among 410,000;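 also: loss of luciferase light is scored as toxicity; % is scaled to controls: 0 for no effect and ±100 for the full control effect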
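Here, cytotoxicity is scored as loss of luminescence. The MLSMR collection was tested on cells seeded in medium containing 10% Nu serum, with a 24 hr compound exposure preceded by 12 hours of culture.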
* hit, by the source's call; ? = inconclusive; · = not tested or not shown; [ ] = dose if it differs, or a comment. Shown are actives, neighbours in structure and some others; about 5.9% of the full set was active somewhere. Calls follow the shape of the dose curve; as a rule, active = well fitted curve in the direction sought with a large enough effect; inconclusive = small, poorly fitted or top-dose-only effect, or another doubt; inactive = no such curve, though single readings can be large; an effect the other way counts as inactive or inconclusive. Potency is read from the fitted curve at half-maximal effect.

SMILES	GLP1R ag	RORgamma inh	GLP1R inv ag	Gal4-VP16 FLuc	HEK293 tox
CNC(=O)c1ccccc1Sc1ccc2c(/C=C/c3ccccn3)n[nH]c2c1	13.8%	·	·	·	·
Cc1ccc(C(=O)N2CCN(Cc3cc(=O)n4nc(-c5ccccc5)sc4n3)CC2)cc1	·	·	8.1%	·	0.8%
O=C(Nc1nccs1)c1cn(-c2ccccc2)nc1-c1ccncc1	11.3%	-33.1%	?	0.2%	-4.7%
CN=c1scc(C)n1/N=C/c1ccc(O)cc1	20.0%	?	3.7%	2.51µM*	-14.6%
Cc1c(C(=O)Nc2cnccn2)oc2ccccc12	9.0%	?	5.5%	-2.3%	-19.6%
CO[C@]12C(COC(N)=O)C3=C(C(=O)C(C)=C(N)C3=O)N1CC1NC12 (stereo not given in full)	10.6%	-27.8%	·	-18.6%	·
Cn1nc(C(C)(C)C)cc1C(=O)NCc1cc(F)cc2c1OCOC2	9.7%	?	?	3.55µM*	-4.4%
C/C(=N\NC(=S)Nc1ccc(C(C)C)cc1)c1ccc2c(c1)OCO2	-13.9%	6.31µM*	-7.9%[0.307 µM]	?	6.7%[0.307 µM]
Cc1ccc(S(=O)(=O)c2c(Nc3ccccc3)sc(C(=O)c3ccc4c(c3)OCO4)c2N)cc1	-0.4%	·	?	·	-2.8%
CC(C)(C)C(=O)Cn1c(=N)n(Cc2ccccc2)c2ccccc21	-2.2%	?	?	-8.8%	-19.5%
Cc1ccccc1NC(=O)c1sc2nc3c(cc2c1N)CCCC3	·	·	?	·	-12.4%
CCOc1ccccc1CN1CCc2nc(N3CCN(c4ccccc4F)CC3)ncc2C1	·	·	10µM*	·	2.1%
COc1ccc(CC(=O)NNC(=S)Nc2ccccc2)cc1Cl	-1.1%	?	23.7%[0.307 µM]	3.0%	10.0%[0.307 µM]
Cc1ccc(C(=O)N/C(N)=N/c2nc3ccccc3o2)cc1	0.1%	-27.9%	29.6%	0.0%	-5.3%
CCCC(CCC)C(=O)Nc1ccc2c(c1)N(C(=O)CN1CCN(C)CC1)c1ccccc1CC2	5.8%	-13.3%	7.94µM*	4.4%	?
CN(CC(=O)Nc1cccc(Cl)c1)S(=O)(=O)/C=C/c1ccccc1	15.0%	·	10µM*	·	-18.5%
Cc1ccc(S(=O)(=O)NCC(Nc2cccc(Cl)c2)c2ccccc2)cc1 (stereo not given)	-5.9%	·	11.2µM*	·	-27.5%
Nn1cnnc1SCC(=O)Nc1ccc(C2CCCCC2)cc1	-0.9%	20.5%	36.9%	-10.2%	-8.1%
Cc1ccc(OCCNS(=O)(=O)c2ccc(N3CCCC3=O)cc2)cc1C	4.0%	-44.5%	-1.1%	12.6µM*	17.9%
Cc1ccc(S(=O)(=O)Nc2ccccc2C(O)c2ccccc2)cc1 (stereo not given)	1.5%	-0.4%	?	-11.2%	-8.1%
COc1ccc(S(=O)(=O)Nc2ccc(-n3cccc3)cc2)cc1	7.7%	11.2µM*	-1.4%[7.66 µM]	11.2µM*	2.5%[7.66 µM]
c1ccc(-c2ncc(CSc3nncn3-c3ccccc3)s2)cc1	9.3%	-33.3%	2.1%	16.2%	-19.9%
CC(C)c1cc(C(=O)NNC(=S)NCc2ccco2)c(O)c(C(C)C)c1	-12.3%	12.6µM*	?	?	-29.5%
O=C(CSc1nnc(-c2cccnc2)o1)Oc1ccccc1	-0.9%	-14.2%	0.0%	-5.5%	16.3%
O=C(CCC1CCCC1)N1CCc2c([nH]c3ccccc23)C1c1ccc(Cl)cc1 (stereo not given)	·	·	3.16µM*	·	12.8%
SMILES	GLP1R ag	RORgamma inh	GLP1R inv ag	Gal4-VP16 FLuc	HEK293 tox
CC1=NN(C(N)=S)C(=O)C1N=Nc1ccc(C)c(Br)c1 (stereo not given)	3.7%	0.708µM*	1.4%	2.82µM*	6.2%
CN1CCN(c2ncc3nc(-c4cccs4)c(=O)n(CCc4ccccc4)c3n2)CC1	·	-16.1%	·	8.7%	·
CCOC(=O)C1CCN(C(c2cccnc2)c2c(NC(=O)c3ccco3)sc(C)c2C)CC1 (stereo not given)	0.0%	18.5%	?	5.9%	-0.3%
COc1ccccc1/C=C1\NC(=S)N(CC2CCCO2)C1=O (stereo not given)	9.8%	14.8%	-9.4%	12.6µM*	-27.3%
O=C(CCCn1c(=S)[nH]c2ccccc2c1=O)N1CCCCC1	-1.5%	?	5.3%	?	-1.8%
COc1ccc(N2CCN(Cc3nc4ccccc4n3C)CC2)cc1	-1.6%	12.6µM*	-24.9%	2.3%	-8.3%
CC1=NN(c2ccc(C(=O)OC(C)C)cc2)C(=O)/C1=C\C=C\c1ccco1	-13.8%	14.1µM*	10.6%	?	0.6%
CCn1c(CNc2ccc(Cl)cc2)nnc1SCc1ccccc1	-12.8%	0.5%	11.2µM*	21.7%	-3.9%
Cc1ccnc(NC(=O)c2oc3ccccc3c2C)c1	0.3%	·	11.2µM*	·	7.9%
COc1cc(/C=N/O)ccc1OCc1ccc(C(=O)O)cc1	-13.3%	1µM*	?	3.98µM*	-31.2%
Nc1c2c(=O)oc(-c3ccccc3)cc2nn1-c1ccccc1	11.6%	4.8%	38.9%	13.3%	?
CO[C@H]1COC(=O)[C@H](C)NC(=O)[C@@H](C)COC(=O)[C@H]2CCCN2C(=O)C/C=C\[C@H]1C	·	12.7%[10 µM]	·	0.4%[10 µM]	·
Cc1ccc(S(=O)(=O)n2cc(-c3ccccc3)c(N)n2)cc1	5.9%	20.6%	?	0.3%	-4.6%
CCCCNC(=O)C1=C(N)C(C(=O)Nc2ccc(C)c(S(=O)(=O)N3CCCCC3)c2)SC1=Nc1ccc(C)cc1C (stereo not given)	-4.5%	3.2%	12.6µM*	?	8.7%
COc1ccc(C(N)=S)cc1	0.2%	12.6µM*	10.2%	?	11.5%
COc1cc(/C=C2/C(=N)N3C=CSC3=NC2=O)ccc1OCCCOc1ccccc1C	1.9%	4.47µM*	-8.0%	2.82µM*	1.2%
O=C(Nc1cccc(O)c1)c1noc2c1CCCCC2	-0.7%	11.2µM*	-0.1%	3.55µM*	-3.9%
O=C(NCc1ccccc1)c1cccc(COc2cccc(Cl)c2)c1	-1.6%	43.0%	7.94µM*	3.4%	-11.7%
O=[N+]([O-])c1ccc(S(=O)(=O)Nc2ncccn2)cc1	-3.4%	-2.5%	6.7%	-0.9%	6.0%
O=C(Nc1nnc(-c2ccc(Br)cc2)o1)c1cccc(N2C(=O)CCC2=O)c1	-9.6%	·	-5.4%	·	4.6%
CCOC1(OCC)C(c2ccc(Cl)cc2)C(C#N)(C#N)C1(OCC)OCC (stereo not given)	-5.9%	12.6µM*	?	-63.5%	?
Cc1ccc2c(c1)C(=O)C1(O)CCN(c3ccccc3)C1=N2 (stereo not given)	·	28.5%	·	2.6%	·
COc1ccc(/C=C/C(=O)NC(=S)NNC(=O)c2cccs2)cc1	-0.5%	2µM*	?	22.4µM*	-22.4%
Cc1ccccc1NC(=O)OCc1cccnc1Sc1ccc(Cl)cc1	3.5%	18.4%	-25.2%	4.8%	-2.8%
C=CCNC(=S)N(Cc1ccccc1)Cc1ccccc1	12.7%	?	?	-11.7%	-5.6%
